# Only some compounds are listed: those with a hit (about 7.5% of all), similar ones and a draw of the others.
# VACV Venus inh: vaccinia inhibition (Venus reporter). Vaccinia virus Venus reporter expression, fluorescence. Potency, µM (titrated, usually from 36.5 µM), inactives show top-dose activity change, negative = inhibition, actives largely listed as inhibitors. hit rate 0.46% among 330,000. AID 720580; calls by dose curve; tested in A549 cells; note: potency is the fitted concentration of half-maximal effect; nearly all actives have a fitted effect of over 30% in size
# HCMV antiviral: blocks human cytomegalovirus replication; HFF cells, HCMV-luciferase reporter, 72 h; stronger effect = lower value; activity change, negative = inhibition, % at 57.5 µM; hit rate 4.5% among 410,000; in the data active = activity change below about -60%; inconclusive = no clear call, values can overlap the other calls; inactive = above about -39%
#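 Human foreskin fibroblasts infected with luciferase-reporter HCMV at MOI 1 PFU/cell, compounds at two doses. Luciferase measured 72 h post infection; normalized to buffer-only basal and Salinomycin (10uM) controls.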
# HCV inh: blocks hepatitis C virus. hit rate 3.4% among 340,000. AID 651820. Potency, µM (top dose mostly 41.8 µM), for the others: at the top dose activity change, negative = inhibition, usual class: inhibitors. Huh7.5.1 HCVcc-Cre infection, luciferase reporter, 44 h; note: potency is the fitted concentration of half-maximal effect
#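 After 44 h co-culture of compound, cells and HCVcc-Cre (~0.5 moi), substrate is added for 15 min at room temperature and luciferase measured over 15 sec. Cells were seeded at 1,000/well and pre-cultured 4 h.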
# Vaccinia mCherry: inhibitors of vaccinia virus infection (mCherry reporter signal) | Vaccinia virus mCherry reporter infection, fluorescence | AID 720579 | Potency, µM (doses to about 36.5 µM), inactives show top-dose activity change, negative = inhibition, hits mostly inhibitors | hit rate 0.63% among 310,000; calls by dose curve; tested in A549 cells; note: potency is the fitted concentration of half-maximal effect; nearly all actives have a fitted effect of over 35% in size
# FMDV antiviral: antivirals against foot and mouth disease virus; Potency, µM (doses to about 57.9 µM), for inactives: at the highest dose activity change, negative = inhibition, most hits filed as inhibitors; hit rate 1.2% among 410,000; FMDV antiviral cell-based qHTS; calls by dose curve; tested in HEK293T cells; note: read-out not given here; potency is the fitted concentration of half-maximal effect; nearly all actives have a fitted effect of over 45% in size
# Giardia FBPA inh: inhibitors of Giardia lamblia fructose-1,6-bisphosphate aldolase | A8B2U2 | purified Giardia FBPA | Potency, µM (top dose mostly 59.6 µM), without a hit: at the highest dose activity, negative = inhibition, most hits filed as inhibitors | hit rate 0.71% among 290,000; note: potency is the fitted concentration of half-maximal effect; nearly all actives have a fitted effect of over 55% in size
# Target sequence (A8B2U2 whole entry, looked up): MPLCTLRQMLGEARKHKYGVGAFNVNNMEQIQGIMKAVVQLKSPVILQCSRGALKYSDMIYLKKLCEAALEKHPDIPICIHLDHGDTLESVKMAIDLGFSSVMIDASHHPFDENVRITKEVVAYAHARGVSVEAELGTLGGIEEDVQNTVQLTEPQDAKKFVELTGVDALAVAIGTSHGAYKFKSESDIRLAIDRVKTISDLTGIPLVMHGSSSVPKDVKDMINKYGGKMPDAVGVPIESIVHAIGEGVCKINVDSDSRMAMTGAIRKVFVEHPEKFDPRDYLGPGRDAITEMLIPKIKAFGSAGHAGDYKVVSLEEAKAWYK
#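 Giardia FBPA (40 nM reagent) was preincubated 10 min at RT with compound (up to 57.5 uM final), then substrate plus GAPDH/TPI/NAD/arsenate coupling system with diaphorase/resazurin was added; resorufin fluorescence (525/598 nm) was read after 20 min.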
# The depositor's hits bear a star; i = inactive; u = inconclusive; x = no result shown; [ ] = another dose, or the depositor's remark. Unless noted, calls come from the whole dose curve; as a rule, active = well fitted curve in the direction sought with a large enough effect; inconclusive = small, poorly fitted or top-dose-only effect, or another doubt; inactive = no such curve, though single readings can be large; an effect the other way counts as inactive or inconclusive. % is set by controls: 0 for no effect and ±100 for the full control effect.
SMILES,VACV Venus inh,HCMV antiviral,HCV inh,Vaccinia mCherry,FMDV antiviral,Giardia FBPA inh
O=C(NCCc1ccccc1)c1nc2nc(-c3cccs3)cc(C(F)(F)F)n2n1,-22%,65,10µM*,-20%,18%,-2%
Cc1cccc(N2C(=O)C3CCC(c4ccccc4)CC3C2=O)c1 (stereo not given),-7%,17,24%,-7%,u,4%
N#CCSc1nc2ccccc2c2nc3ccccc3n12,-19%,-103*,u,u,u,-2%
N#CC(C#N)=C(Nc1ccc(F)cc1)SCc1cccc(F)c1,u,-99*,10µM*,u,u,-1%
CN(CC(=O)Nc1nc2ccccc2s1)S(=O)(=O)c1ccc(Cl)cc1,x,55,u,x,-27%,-1%
Cc1ccc2sc(N(CCCN(C)C)C(=O)c3ccc(S(=O)(=O)N(C)Cc4ccccc4)cc3)nc2c1C,u,-23,3.5µM*,-26%,32µM*,x
Cc1cnc2ccccc2c1C,-4%,x,x,-14%,x,x
COc1cc(=O)n2c(c1C(=O)NCc1ccc3c(c1)OCO3)CCN(C(=O)c1ccccc1F)CC2,4%,x,x,-9%,-7%,x
CCOc1ccc(Oc2ccc(C(F)(F)F)cc2NC(=O)C2=COCCO2)cc1,x,-13,-17%,x,-25%,x
COc1ccc(C2NC(=S)N(c3ccccc3)C(C)=C2C(=O)Nc2ccccc2)cc1 (stereo not given),-5%,40,u,-13%,13%,-2%
COc1cc(C(=O)NN=C2c3ccccc3-c3ccccc32)cc(OC)c1OC,x,-88*,x,x,x,x
COC(=O)c1ccc2c(c1)c(-c1ccccc1)c(-c1ccccc1)n2C,-1%,-12,7.1µM*,-14%,u,x
O=C(Cc1ccc(-c2ccccc2)cc1)NCc1ccccc1,u,-83*,-18%,u,-6%,-4%
CCOC(=O)c1ccccc1NC(=O)Cn1nnc2sc3c(c2c1=O)CCCC3,-9%,8,x,-9%,-29%,x
COc1ccccc1CNS(=O)(=O)c1ccc2c(c1)CC(C)N2C(=O)C1CCC1 (stereo not given),-18%,-61*,u,-11%,u,5%
Cc1ccc(N)cc1O,-3%,-25,4%,-15%,-9%,x
COC(=O)c1cccc(Nc2c(-c3ccc(SC)cc3)nc3nc[nH]n23)c1,0%,80,x,-6%,53%,x
COc1ccccc1NC(=O)N1CC(=O)N2[C@H](CO)[C@@H](c3ccc(Br)cc3)[C@H]2C1,x,3,x,x,x,x
COc1ccc(OC[C@@H](CO)OC)cc1,x,x,x,x,x,-1%[12.9 µM]
COC(=O)/C=c1/s/c(=C(/C#N)C(=O)N2CCCCC2)n(-c2ccccc2)c1=O,0%,-69*,2%,-23%,-15%,2%
Cc1ccc(-n2nc(CO)c(C(=O)NCCC(C)C)n2)cc1C,-29%,-36,x,-25%,-5%,x
Cc1cc(C)c2nc(NNC(=O)c3ccc(S(=O)(=O)N4CC(C)CC(C)C4)cc3)sc2c1 (stereo not given),u,-98*,7.1µM*,u,-19%,-9%
NCC(=O)c1c[nH]c2ccccc12,-9%,x,x,-2%,x,x
COc1ccc(Nc2nccc(-c3ccc([N+](=O)[O-])cc3)n2)cc1,-14%,u,u,-25%,-3%,10%
COc1ccccc1CNC(=O)CSC1=NCCS1,-3%,-61*,-7%,-22%,21%,-8%
SMILES,VACV Venus inh,HCMV antiviral,HCV inh,Vaccinia mCherry,FMDV antiviral,Giardia FBPA inh
Cc1noc(C)c1COC(=O)C1CCN(S(=O)(=O)c2c(Cl)cccc2Cl)CC1,-5%,-20,7%,-18%,u,x
CCOC(=O)N1CCC(NC(=O)c2ccc3c(c2)N(Cc2ccc(Cl)cc2)C(=O)c2ccccc2S3=O)CC1 (stereo not given),u,-82*,x,u,-26%,x
Cc1cccc(Cn2c(SCC(=O)Nc3ccccc3)nc3c2c(=O)[nH]c(=O)n3C)c1,-17%,23,25µM*,i,-24%,0%
CC(C)c1ccc(NC(=O)c2cc(S(=O)(=O)NCc3ccccc3Cl)ccc2F)cc1,u,-82*,x,u,7%,x
O=C(/C=C/c1ccccc1)c1ccc2ccccc2c1,-10%,32,-6%,-13%,-9%,x
COc1cc(NC(=O)c2ccnc(N)c2)cc(C(=O)Nc2cccc(C(F)(F)F)c2)c1,-16%,21,-26%,i,-7%,4%
CC(=O)C(C)Oc1ccc2c3c(c(=O)oc2c1)CCCCC3 (stereo not given),x,4,35µM*,x,16%,-9%
Cc1nc(NCc2ccccn2)c2c3c(sc2n1)CCCC3,-23%,-17,22µM*,-11%,u,-8%
COc1ccc(OC)c(C2=NOC(C(=O)N3CCCc4ccccc43)C2)c1 (stereo not given),x,-60*,u,x,-4%,1%
Cc1cccc2nc(-c3ccccn3)c(Nc3ccccc3)n12,u,-82*,x,u,u,x
O=P1(c2ccccc2)Nc2ccccc2N1c1ccccc1 (stereo not given),23%,-64*,-2%,u,-5%,x
COc1ccc(N2CCN(C(=O)c3cnn(-c4ccc(F)cc4)c3-n3cccc3)CC2)cc1,-2%,-5,x,-9%,-22%,x
CCc1ccc2oc(C(=O)Nc3ccccc3C(=O)OC)cc(=O)c2c1,-9%,12,x,-19%,-20%,x
COCC(=O)N1[C@@H]2c3cccc(=O)n3C[C@@H]2[C@@H](CO)[C@@H]1C(=O)NCc1ccccc1F,x,0,x,x,x,x
CCOC(=O)C1CCCN(C(=O)Nc2c(-c3ccccc3)noc2C)C1 (stereo not given),-14%,-5,20%,i,-3%,0%
Cc1nc(NC(=O)c2cc3c(s2)CCCCC3)sc1C(=O)N(C)C,x,1,11µM*,x,58%,-5%
CCOc1ccc(-n2c(SCC(=O)N3CCCCC3)nc3c([nH]c4ccccc43)c2=O)cc1,-1%,-2,x,-5%,-34%,x
CCCOc1ccc(Cc2c(Cl)nc(SC)nc2N(C)C)cc1,-11%,-67*,u,-13%,u,4%
CCOc1ccc(N/C(SCc2cccc([N+](=O)[O-])c2)=C(/C#N)C(N)=O)cc1,-12%,u,-11%,-20%,u,-20%
c1ccc(Sc2cccc3ccccc23)c(CNC2=NCCN2)c1,-28%,-67*,u,-5%,u,3%
OC(c1ccco1)c1nc(-c2ccc(F)c(Cl)c2)cs1 (stereo not given),-5%,-65*,x,i,38%,x

# Source: PubChem
